The panel holds about 83,000 compounds, 20% with a hit somewhere; the sample as a whole holds those more often.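 Each cell line was grown in a 96-well plate and treated with one concentration of compound for 48 hours. Values below 10 were considered active.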 Activity calls are given as the source filed them.
Tests used:
Assay in all cases: NCI-60 one-dose screen, 48 h (100 = growth as untreated, 0 = no growth, -100 = all killed)
Details in all cases: 10 µM unless noted
HCT-15 colon = system: HCT-15 colon
HT29 colon = system: HT29 colon
SNB-75 CNS = system: SNB-75 CNS
SNB-19 CNS = system: SNB-19 CNS
U251 CNS = system: U251 CNS
PC-3 prostate = system: PC-3 prostate
SK-MEL-5 melanoma = system: SK-MEL-5 melanoma
UACC-62 melanoma = system: UACC-62 melanoma
LOX IMVI melanoma = system: LOX IMVI melanoma
SK-MEL-28 melanoma = system: SK-MEL-28 melanoma

Measured: growth

COP(=O)(OC)C(c1ccccc1)(c1ccccc1)c1ccccc1
inactive: HCT-15 colon 107% | HT29 colon 91.4% | SNB-75 CNS 108% | SNB-19 CNS 99.9% | U251 CNS 87.7% | PC-3 prostate 75.2% | SK-MEL-5 melanoma 89.5% | UACC-62 melanoma 70.9% | LOX IMVI melanoma 84.2% | SK-MEL-28 melanoma 109%

Nc1ccc(Oc2c(F)c(F)c(Oc3ccc(N)cc3)c(F)c2F)cc1
inactive: HCT-15 colon 86.7% | HT29 colon 108% | SNB-75 CNS 89.5% | SNB-19 CNS 94.8% | U251 CNS 83.3% | PC-3 prostate 84.4% | SK-MEL-5 melanoma 111% | UACC-62 melanoma 90.9% | LOX IMVI melanoma 86.5% | SK-MEL-28 melanoma 115%

O=C(Oc1cccc2ccccc12)c1ccccc1C(=O)c1ccccc1
inactive: HCT-15 colon 93.2% | HT29 colon 59.5% | SNB-75 CNS 98.1% | SNB-19 CNS 101% | U251 CNS 79.5% | PC-3 prostate 47.6% | SK-MEL-5 melanoma 96.6% | UACC-62 melanoma 96.6% | LOX IMVI melanoma 72.3% | SK-MEL-28 melanoma 119%

Cc1ccc(N/N=C(/C(=O)c2ccc(Cl)cc2)c2nc(C)cc(=O)[nH]2)cc1
inactive: HCT-15 colon 111% | HT29 colon 111% | SNB-75 CNS 116% | SNB-19 CNS 104% | U251 CNS 103% | PC-3 prostate 95% | SK-MEL-5 melanoma 82.5% | UACC-62 melanoma 90.8% | LOX IMVI melanoma 92.6% | SK-MEL-28 melanoma 118%

COc1cc(C2=NN(C=O)C(c3cccc(Nc4ccnc5cc(Cl)ccc45)c3)C2)cc(OC)c1OC (stereo not given)
inactive: HCT-15 colon 52.4% | HT29 colon 22% | SNB-75 CNS 74.3% | SNB-19 CNS 76.2% | U251 CNS 66.8% | PC-3 prostate 42.7% | SK-MEL-5 melanoma 68.1% | UACC-62 melanoma 96.4% | LOX IMVI melanoma 54.5% | SK-MEL-28 melanoma 90.6%

c1ccc2nc(N/N=C3\CCCCC3C3CCCCC3)ccc2c1 (stereo not given)
inactive: HCT-15 colon 33.5% | HT29 colon 26.6% | SNB-75 CNS 70.2% | SNB-19 CNS 76% | U251 CNS 41.6% | PC-3 prostate 14% | SK-MEL-5 melanoma 39.7% | UACC-62 melanoma 50.8% | LOX IMVI melanoma 23.4% | SK-MEL-28 melanoma 62.6%

CCSc1nc(-c2cccs2)n2nc(-c3ccco3)cc2n1
inactive: HCT-15 colon 78% | HT29 colon 88.8% | SNB-75 CNS 84.2% | SNB-19 CNS 109% | U251 CNS 91.4% | PC-3 prostate 99% | SK-MEL-5 melanoma 86.5% | UACC-62 melanoma 85.2% | LOX IMVI melanoma 92% | SK-MEL-28 melanoma 113%

c1ccc(-c2n(Cc3ccc4ccccc4c3)cc[n+]2Cc2ccc3ccccc3c2)cc1
inactive: HCT-15 colon 15.2%
active: HT29 colon -83.8% | SNB-75 CNS -29.5% | SNB-19 CNS -32.4% | U251 CNS -93.5% | PC-3 prostate -58.8% | SK-MEL-5 melanoma -98.4% | UACC-62 melanoma -80% | LOX IMVI melanoma -92.5% | SK-MEL-28 melanoma -84.2%

O=C(/C=C/c1c(-c2ccccc2)[nH]c2ccccc12)S(=O)(=O)c1ccccc1
inactive: HCT-15 colon 38.1% | HT29 colon 34% | SNB-75 CNS 84.5% | SNB-19 CNS 82.4% | U251 CNS 76.5% | PC-3 prostate 36.5% | SK-MEL-5 melanoma 37.4% | UACC-62 melanoma 39.1% | LOX IMVI melanoma 56.5% | SK-MEL-28 melanoma 72.5%

COc1ccc2c(c1)sc1nc(-c3ccc(Br)cc3)cn12
inactive: HCT-15 colon 110% | HT29 colon 108% | SNB-75 CNS 112% | SNB-19 CNS 115% | U251 CNS 99.5% | PC-3 prostate 101% | SK-MEL-5 melanoma 76.4% | UACC-62 melanoma 86.2% | LOX IMVI melanoma 99.1% | SK-MEL-28 melanoma 112%

COc1cc(NC(=O)NCc2ccco2)ccc1-c1ccc(NC(=O)NCc2ccco2)cc1OC
inactive: HCT-15 colon 48.7% | HT29 colon 33.7% | SNB-75 CNS 65.3% | SNB-19 CNS 72.9% | U251 CNS 12.4% | PC-3 prostate 33.6% | SK-MEL-5 melanoma 30.6% | UACC-62 melanoma 45.3% | LOX IMVI melanoma 45.4% | SK-MEL-28 melanoma 79.8%

Cc1ccc2c(c1)C(=O)/C(=C\Nc1ccc(C(N)=O)cc1)C(O)O2 (stereo not given)
inactive: HCT-15 colon 85.9% | HT29 colon 105% | SNB-75 CNS 74.8% | SNB-19 CNS 106% | U251 CNS 85.6% | PC-3 prostate 76.4% | SK-MEL-5 melanoma 104% | UACC-62 melanoma 106% | LOX IMVI melanoma 85.3% | SK-MEL-28 melanoma 99.8%

c1ccc2nc(Cn3c[n+](Cc4ccc5ccccc5n4)c4ccccc43)ccc2c1
active: SK-MEL-5 melanoma -83.9% | UACC-62 melanoma -16.4%
inactive: HCT-15 colon 98.7% | HT29 colon 15.5% | SNB-75 CNS 41.4% | SNB-19 CNS 30.5% | U251 CNS 34% | PC-3 prostate 14.6% | LOX IMVI melanoma 25.8% | SK-MEL-28 melanoma 39.4%

CNc1nc(NC2CCCC2)nc(Sc2ccc(OC)cc2)n1
active: HT29 colon 3.05% [100 µM] | PC-3 prostate -7.58% [100 µM]
inactive: HCT-15 colon 24.8% [100 µM] | SNB-75 CNS 48.9% [100 µM] | SNB-19 CNS 40.4% [100 µM] | U251 CNS 25.8% [100 µM] | SK-MEL-5 melanoma 11.6% [100 µM] | UACC-62 melanoma 25.1% [100 µM] | LOX IMVI melanoma 22.4% [100 µM] | SK-MEL-28 melanoma 46.4% [100 µM]
